Assay outcomes from PubChem BioAssay.
A selection: hits, their analogues and other compounds. The true share with any hit is near 3.4%.
TEAD-YAP block: TEAD-YAP interaction inhibition | HEK-TIYL cells, TEAD-Gal4/YAP UAS-luciferase luminescence | inhibition, % at 9.12 µM | actives 1.4% (n = 640,000) | AID 1259422; in the data active = inhibition above about 32%;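 note: 0% = median of test compound wells and 100% = reference inhibitor wells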
MITF inh: blocks human microphthalmia-associated transcription factor | O75030 | AlphaScreen MITF homodimerization, bead proximity signal | inhibition, % at 2.6 µM | actives 0.91% (n = 650,000); in the data active = inhibition above about 50%;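 note: 0% = vehicle wells with protein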
GPR151 ag: activates the human receptor GPR151 | Q8TDV0 | PathHunter beta-arrestin GPR151 cells, luminescence | activation, % at 11.2 µM | actives 1% (n = 650,000); in the data active = activation above about 4.9%;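 note: 0% = median of compound wells and 100% = cells with positive control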
Target sequence (Q8TDV0 whole entry, looked up): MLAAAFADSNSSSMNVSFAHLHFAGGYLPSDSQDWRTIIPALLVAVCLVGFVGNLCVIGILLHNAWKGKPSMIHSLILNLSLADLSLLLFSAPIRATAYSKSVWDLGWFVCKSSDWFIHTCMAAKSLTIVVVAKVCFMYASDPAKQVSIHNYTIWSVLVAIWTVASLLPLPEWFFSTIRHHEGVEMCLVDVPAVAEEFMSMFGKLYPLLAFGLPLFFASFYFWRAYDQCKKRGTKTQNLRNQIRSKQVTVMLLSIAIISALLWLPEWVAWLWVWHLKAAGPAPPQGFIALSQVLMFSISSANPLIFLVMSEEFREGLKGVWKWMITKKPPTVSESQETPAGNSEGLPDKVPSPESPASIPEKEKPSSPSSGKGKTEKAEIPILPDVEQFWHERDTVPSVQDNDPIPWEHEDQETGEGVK
FBW7 act: human FBW7 E3 ligase activation, primary screen | Q969H0 | AlphaScreen FBW7–phospho-cyclin E peptide binding, activator screen | normalized activity (activation), % at 26.1 µM | actives 0.13% (n = 650,000) | AID 1259310; in the data active = normalized activity above about 1.9%;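 note: purified mutant Fbw7 with reduced substrate affinity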
Active calls of the source: *.

SMILES	TEAD-YAP block	MITF inh	GPR151 ag	FBW7 act
N#Cc1cc(Nc2ccccc2Cl)c([N+](=O)[O-])cc1C#N	74.2*	4.2	-1.2	0.0
Nc1nc2cc3c(cc2s1)OCCO3	36.9*	6.0	-1.5	0.1
O=C(Nc1nc2ccccc2[nH]1)c1ccccc1F	89.0*	3.4	-9.2	0.1
O=C(NNc1ccc([N+](=O)[O-])cc1[N+](=O)[O-])c1ccccc1	73.0*	14.1	-0.3	-0.3
CCc1ccc(Nc2c(-c3ccccc3)c(=O)c2=O)cc1	55.6*	-0.5	-1.1	0.1
Nc1ncnc(N/N=C/c2ccc(C3=CCCC3)s2)c1[N+](=O)[O-]	60.5*	22.0	-7.9	-1.0
CN1/C(=C/c2cccc[n+]2C)Sc2ccccc21	70.1*	-0.1	0.1	0.1
CC(C)CC1c2[nH]c3ccccc3c2CCN1C(=O)Cn1cncn1 (stereo not given)	-5.9	-1.9	-0.6	-0.1
O=[N+]([O-])c1ccc(NC(c2ccccn2)c2ccc3cccnc3c2O)cc1 (stereo not given)	86.8*	18.4	0.8	-1.1
CCC1(O)CC2CN(CCc3c([nH]c4ccccc34)[C@@](C(=O)OC)(c3cc4c(cc3OC)N(C=O)C3[C@]45CCN4CC=C[C@@](CC)([C@@H](OC(C)=O)[C@]3(O)C(=O)OC)[C@H]45)C2)C1 (stereo not given in full)	68.8*	26.4	-1.0	0.1
COc1ccc(C)cc1NS(=O)(=O)c1ccc(C)cc1	7.1	-13.4	-0.5	-0.1
COc1cc(OC)cc(C(=O)N2CCN(c3cc(Cl)ccc3C)CC2)c1	53.9*	12.4	-0.5	0.1
Cc1[nH]c2ccc(-c3nnc(SCC(=O)Nc4cccc([N+](=O)[O-])c4)n3Cc3ccccc3)cc2c1C	1.0	-6.0	0.0	0.0
O=C(Nc1nc2ccccc2[nH]1)c1ccc([N+](=O)[O-])cc1Cl	18.4	2.9	-6.2	0.1
CCOC(=O)c1[nH]c(C)c(C(=O)OCC(=O)Nc2sccc2C(N)=O)c1C	32.3*	-6.3	1.6	0.0
O=C(Nc1ccc(O)cc1)c1ccccc1Cl	51.9*	0.1	-0.9	0.1
O=C1N=C(N2CCCC2)S/C1=C\C=C\c1ccccc1	78.0*	-1.2	-0.3	-0.1
CN(Cc1ccco1)S(=O)(=O)c1ccc(C(=O)Nc2cccc(Cl)c2)cc1	4.9	-1.8	0.6	-0.1
S=c1[nH]c2ccccc2n2c(=S)[nH]nc12	-11.9	19.9	-0.8	-0.1
O=C(Nc1nc2c(s1)CCCC2)c1cc(F)c(F)c(F)c1F	47.8*	0.8	3.4	0.0
COC(=O)Nc1ccc(C(C)(C)C)cc1[N+](=O)[O-]	-4.6	13.9	-1.9	0.5
Cc1ccc(S(=O)(=O)NC(CC(C)C)C(=O)Nc2cccc(C)c2)cc1 (stereo not given)	8.0	13.4	-0.4	0.1
O=C(N/N=C/c1cc([N+](=O)[O-])ccc1O)c1ccccc1OCc1ccccc1	5.9	-2.4	-0.3	-0.3
c1cc(-n2cnc3c(NC4CC4)nc(N4CCC(N5CCOCC5)CC4)nc32)cs1	45.8*	10.2	-1.0	-0.1
Cc1nn(C)cc1S(=O)(=O)NCc1ccco1	-3.7	-11.8	-0.8	-0.1
SMILES	TEAD-YAP block	MITF inh	GPR151 ag	FBW7 act
CCCCCCCC1CCc2nc(-c3ccc(F)cc3)ccc2C1 (stereo not given)	-8.3	-6.5	-1.3	0.1
COc1ccccc1C(=O)Oc1cccc2ccccc12	2.0	7.6	-1.1	0.2
Cc1nnc(SCc2ccccc2)[nH]c1=O	7.3	-2.9	3.7	-0.1
CC1Cc2cc(S(=O)(=O)CCC(=O)Nc3cccc(F)c3)ccc2N1C(=O)C1CC1 (stereo not given)	7.7	-0.7	0.6	0.0
CNC(=O)N(C1=NCC(C)S1)c1cccc(Cl)c1 (stereo not given)	40.0*	9.1	-0.8	-0.1
COc1ccc(C2CC(=O)C3=C(C2)NC(C)=C(C(=O)OC(C)C)C3c2cccc(Br)c2)cc1OC (stereo not given)	30.9	-2.6	1.7	0.2
COc1cc(/C=C(\C#N)c2nc3ccccc3[nH]2)c(Br)cc1O	40.9*	20.8	-2.4	0.8
O=C1NC(=S)S/C1=C\c1cc(O)ccc1Br	2.9	24.8	0.2	0.1
CCCOCCOC(=O)C1=C(C)NC2=C(C(=O)CCC2)C1c1ccc(F)c(F)c1 (stereo not given)	17.5	-3.1	0.1	0.7
CC(C)(C)OC(=O)N1CCC(c2nc(-c3nc4ccc(-c5ccncc5)cc4[nH]3)cs2)CC1	93.6*	-4.6	3.5	0.1
O=C1CCCC2=C1C(c1cccc(Br)c1)Nc1ccc(C(=O)c3ccccc3)cc1N2 (stereo not given)	67.8*	7.3	1.0	0.0
CCn1cnc2cc(NCc3cc(OC)c(OC)c(OC)c3)ccc21	57.5*	13.1	-1.0	0.6
CCN(CC)S(=O)(=O)c1ccc(NC(=O)CCc2ccccc2)cc1	3.5	1.2	2.0	0.0
NC(=O)c1ncsc1Nc1ccnc(Nc2ccc(N3CCOCC3)cc2)c1	21.4	20.2	2.7	-0.2
Cc1ccc(NC(=O)CNCc2cccs2)c(Br)c1	-30.7	10.3	1.6	3.8*
Oc1ccc(CCNc2nc(NCCN3CCOCC3)nc3c2ncn3-c2ccccc2)cc1	37.4*	7.2	-1.9	-0.2
CCCOC1(C(F)(F)F)NC(=O)N(c2cc(Cl)ccc2OC)C1=O (stereo not given)	5.4	7.6	-0.5	-0.1
COc1ccc(C(=O)/C(=C/N2C=CC=CC2=C(C#N)C#N)c2ccco2)cc1	47.6*	13.7	-3.1	0.1
CC(C(=O)O/N=C(\N)c1ccccc1)c1ccc([N+](=O)[O-])cc1 (stereo not given)	6.9	5.5	0.1	0.1
Cc1ccc(-c2csc(NC(=O)C(C)C)c2C(=O)O)cc1	1.6	3.6	0.5	-0.1
COc1ccc(C(=O)c2oc3ccc(NC(C)=O)cc3c2C)cc1	-2.7	16.6	-1.0	0.1
Cn1c(=O)oc2cc(S(=O)(=O)N3CCCc4ccccc43)ccc21	55.1*	8.1	-0.6	0.8
